Sampled rows, rich in hits. Any-hit rate of the full collection: about 3.8%.
TGFb inhibitor – TGF-b pathway inhibition; actives 1.2% (n = 410,000); HepG2 CAGA-GFP TGF-b/SMAD3 reporter, GFP fluorescence, 18 h; TGF-beta stimulated, 500 pg/mL final; Potency, µM (doses to about 46.1 µM), for the others: at the top dose activity, negative = inhibition, usual class: inhibitors; further: on the % scale 0 is the no-effect control and ±100 the full control effect; nearly all actives have a fitted effect of over 65% in size
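Cell-based qHTS in HEPG2 carrying a CAGA-GFP Smad reporter; compounds added before 500 pg/mL final TGF-beta, 18 h incubation at 37 degrees C, GFP fluorescence quantified per cell by imaging cytometry.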
HepG2 tox – HepG2 cytotoxicity, counter-screen for TGF-b inhibitors; Potency, µM (series often up to 46.1 µM), without a hit: top-dose activity change, negative = cytotoxicity, hits mostly cytotoxic; AID 588856; HepG2 CAGA-GFP viability, ATP luminescence, 18 h; actives 0.76% (n = 410,000)
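CellTiter-Glo luminescence gave cytotoxicity after 18 hours at 37 degrees C. The cells were HepG2 CAGA-GFP in 1% FBS DMEM, stimulated with 500 pg/mL TGF-beta after compound addition. %Activity was normalised to no-cell wells (complete cell-killing) and DMSO (no toxicity), and curves were fitted and classified.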
ATXN2 expr inh – ATXN2 expression inhibition | Potency, µM (titrated, usually from 57 µM), inactives show at the top dose activity change, negative = inhibition, actives largely listed as inhibitors | AID 1745845 | HEK-293 ATXN2-luciferase reporter, luminescence, 24 h | actives 0.72% (n = 360,000); further: on the % scale 0 is the no-effect control and ±100 the full control effect; nearly all actives have a fitted effect of over 55% in size
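qHTS (up to 57 uM final) was run with 24 h compound exposure of reporter cells at 37 °C. Each well was multiplexed: SteadyGlo luminescence measured ATXN2-luciferase expression after a fluorogenic Gly-Phe-AFC viability readout (25 uM final).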
HT1080 IDH1KD tx – toxicity to HT-1080 IDH1 knockdown cells (counter line); HT-1080 IDH1 knockdown viability, ATP luminescence, 48 h; Potency, µM (top dose mostly 46.1 µM), for the others: at the highest dose activity, negative = toxicity, actives largely listed as cytotoxic; actives 2% (n = 360,000); AID 686971;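 further: 0% = DMSO wells and -100% = cell-free medium wells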
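Using the IDH1-knockdown HT-1080 line run in the same batch and compound series as the NT line, viability after 48 h at 37 °C was determined by CellTiter-Glo luminescence and expressed as % activity.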
S2 tox – cell viability loss in ATXN counter-screen. S2 cells (HEK-293 line with an ATXN2-luciferase reporter) viability, CellTiter-Fluor protease fluorescence, 24 h. Potency, µM (highest dose often 56.7 µM), hits mostly cytotoxic. actives 0.49% (n = 400,000). AID 651635; further: nearly all actives have a fitted effect of over 40% in size
HT1080NT lethal – kills 2HG-producing HT-1080-NT fibrosarcoma cells. HT-1080-NT fibrosarcoma viability, CellTiter-Glo ATP luminescence, 48 h. actives 1.6% (n = 360,000). Potency, µM (highest dose often 46.1 µM), for the others: top-dose activity, negative = less viability, actives largely listed as cytotoxic. AID 686970;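 further: NT is the 2HG producing partner of a matched IDH1 knockdown line; 0% = DMSO-treated cells and -100% = media-only wells without cells; nearly all actives have a fitted effect of over 55% in size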
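Luminescent CellTiter-Glo readout after 48 hours of compound exposure at 37 degrees C defined viability of HT-1080-NT cells. Activity was normalized to DMSO wells and cell-free media wells; concentration-response curves were fitted and assigned curve classes.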
* = called active by the depositor; i = inactive; u = inconclusive; x = no result shown; [ ] = remark or other dose. The call rests on the fitted dose curve; in most records, active means well fitted curve in the direction sought with a large enough effect; inconclusive means small, poorly fitted or top-dose-only effect, or another doubt; inactive means no such curve, though single readings can be large; an effect the other way counts as inactive or inconclusive. Potency means the concentration at half of the fitted maximal effect.

SMILES	TGFb inhibitor	HepG2 tox	ATXN2 expr inh	HT1080 IDH1KD tx	S2 tox	HT1080NT lethal
Cc1ccc([C@H]2Nc3ccc(S(=O)(=O)Nc4cccc(Cl)c4C)cc3[C@H]3C=CC[C@H]32)cc1	-21%	-34%	x	x	x	x
O=C(/C=C/c1ccco1)NC(=S)Nc1cccc(-c2nc3ccccc3s2)c1	4%	-4%	44%	21µM*	i	23µM*
O=C(Cn1c(=O)sc2ccc(Cl)cc21)N1CCN(CCO)CC1	x	x	x	x	i	x
Cc1c(Nc2cc(Cl)c3nonc3c2[N+](=O)[O-])c(=O)n(-c2ccccc2)n1C	u	-84%	u	u	28µM*	3.7µM*
OC[C@@H]1CN(Cc2ccccc2)C[C@H](n2cnc3c(NCc4ccco4)ncnc32)O1	-2%	-19%	10%	10%	i	-1%
CCOC(=O)c1c(C)sc2c1N(C(=O)CCl)c1cc(Cl)ccc1S2	u	-90%	u	18µM*	18µM*	23µM*
CCC(=O)N1CCc2cc(CNC(=O)c3ccc(F)cc3)ccc21	15%	-37%	x	x	x	x
O=C(CSc1nc2ccccc2[nH]1)Nc1nc(-c2cccc(Br)c2)cs1	-5%	-22%	4%	12%	i	10%
CC(=O)Nc1cccc(NC(=O)c2ccc(C(=O)Nc3cccc(NC(C)=O)c3)nc2)c1	0%	-11%	3%	24%	i	7%
COc1ccc(CN2CSC(=S)N(Cc3ccccc3)C2)cc1	13µM*	11µM*	x	-3%	7.1µM*	-8%
Cc1cc(O)cc(O)c1C=NCc1ccco1	20µM*	-69%	u	u	18µM*	u
CCN1CCN(CCCNC(=O)c2cc3c(s2)-c2c(C)cccc2OC3)CC1	u	-89%	-17%	x	i	x
O=C(COc1ccccc1C(=O)Nc1ccccc1)Nc1ccccc1-c1ccccc1	u	-6%	x	x	x	x
Nc1nc(N)c(-c2cccc(C(F)(F)F)c2)c(Cc2cccc(C(F)(F)F)c2)n1	u	8.9µM*	u	4.6µM*	i	u
Oc1c(C(c2ccc(Cl)cc2Cl)N2CCN(Cc3ccccc3)CC2)sc2nc(-c3ccco3)nn12 (configuration not stated)	u	16µM*	-9%	x	u	x
C[C@@]12CC(=O)NC1N(C(=O)c1cccc(C(F)(F)F)c1)C(c1ccccc1OC(=O)c1cccc(C(F)(F)F)c1)C2 (some centres not stated)	13µM*	-40%	-8%	-12%	u	-11%
Cc1cccc(N2CCN(C(=O)c3cc(S(=O)(=O)N4CCCC4)cn3C)CC2)c1C	u	-2%	-24%	15µM*	i	u
CC(=O)N1CCN(C2c3cccc4cccc(c34)C2NS(=O)(=O)c2ccccc2)CC1 (configuration not stated)	-3%	7%	0%	1%	i	4%
Cc1c(CN(C)C)c2c(n1Cc1ccccc1)C(=O)c1ccc(Br)cc1-2	u	18µM*	u	u	u	18µM*
Cc1ccccc1NC(=O)/C=C/c1ccc([N+](=O)[O-])s1	7.1µM*	7.9µM*	10µM*	3.7µM*	10µM*	4.1µM*
CCOC(=O)c1cc(S(=O)(=O)Nc2ccccc2)[nH]n1	49%	7%	2%	x	i	x
COC(=O)C1=C[C@@H](C(=O)OC)C2C3=C(C(=O)[C@@]2(C)NC(=O)c2ccccc2)[C@H](C)[C@@H]2C(=O)NC(=O)[C@@H]2[C@@H]3C1 (some centres not stated)	-4%	-31%	x	x	x	x
COCCCN=C(c1ccco1)n1c(=S)nc(-c2ccco2)n(CCCOC)c1=S	0%	-6%	24%	7.9µM*	i	5.6µM*
Cn1ccnc1C(O)c1cc(C(C)(C)C)c(O)c(C(C)(C)C)c1 (configuration not stated)	16µM*	-81%	-7%	5%[9.24 µM]	i	16µM*
Cc1cccc2c1-c1sc(C(=O)Nc3ccccc3N3CCN(C)CC3)cc1CO2	u	16µM*	28µM*	-30%	u	u
SMILES	TGFb inhibitor	HepG2 tox	ATXN2 expr inh	HT1080 IDH1KD tx	S2 tox	HT1080NT lethal
COc1ccc(CCNc2nc(SCc3ccc(Cl)cc3)nc3ccccc23)cc1OC	0%	-15%	x	x	x	x
Cc1ccc(-c2n[nH]c(=O)c3ccccc23)cc1S(=O)(=O)Nc1ccccc1	0%	7%	-5%	21µM*	u	26µM*
COc1ccc([C@H]2CC(=O)C=C(c3cc(C=O)ccc3OC)C2)cc1	u	-18%	-29%	15µM*	i	u
CCn1nc([N+](=O)[O-])c(C(C#N)c2nc3ccccc3n2C)c(Cl)c1=O (configuration not stated)	-4%	4%	-3%	u	i	u
Cn1c(/C=C/c2ccc(Br)cc2)c([N+](=O)[O-])c(=O)n(C)c1=O	u	-63%	u	13µM*	u	u
COc1cc(OC)c(C2=NOC(C(=O)NCc3cccs3)C2)cc1Cl (configuration not stated)	-7%	15%	6%	4.6µM*	i	4.1µM*
CC(C)C[C@H](NC(=O)c1nc[nH]c1C(=O)N[C@@H](CC(C)C)C(=O)OC(C)(C)C)C(=O)OC(C)(C)C	u	-3%	u	u	22µM*	u
Cc1ccc(C)n1-c1c(C(=O)NCC(C)c2ccccc2)sc2ncccc12 (configuration not stated)	11µM*	-39%	-15%	x	u	x
CC1Cc2cc(S(=O)(=O)NCc3ccc(N(C)C)cc3)ccc2N1C(=O)C1CCC1 (configuration not stated)	u	-30%	u	x	i	x
COc1cc(/C=C/C=C2/CC/C(=C/C=C/c3ccc(O)c(OC)c3)C2=O)ccc1O	u	-61%	u	-10%	x	-11%
Cc1ccnn1CC(=O)N1CCOc2c(cc(-c3csc4ccccc34)cc2OC2CCOC2)C1 (configuration not stated)	x	x	x	x	i	x
Clc1ccccc1OCCNc1nc(NCC2CC2)nc2ccsc12	u	-33%	u	18µM*	u	u
COc1ccc(N(CC(=O)Nc2cc(Cl)ccc2OC)S(=O)(=O)c2c(C)noc2C)cc1	0%	-27%	u	12µM*	u	u
COc1c(Cl)cc2c([nH]c3cnccc32)c1NC(=O)c1cccnc1C	x	x	2%	x	x	x
